According to the supplement of paper PMC6763611:

What follows are compounds tested on Plasmodium falciparum NF54 (assay: growth inhibition relative to untreated control; higher = more inhibition). Settings: 5 µM; MM + chorismate end-products (CM screening medium); 72 h.
How it was run: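 In dark 96-well half-area plates, each well held 100 μL of P. falciparum NF54 ring-stage culture at 1% parasitemia and 1% hematocrit. The cultures received a single test-compound dose of 5 μM or 1 μM and were kept at 37 °C for 72 h, in minimal RPMI either plain or enriched with folate (2.2 μM), pABA (7.3 μM), pHBA (7.3 μM), tyrosine (111 μM), phenylalanine (90 μM) and tryptophan. SYBR Green staining gave growth inhibition, expressed against untreated wells, with uninfected erythrocytes serving as the background.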

**Q.** How did the growth inhibition turn out when `OCCc1ccc(Nc2nccc(-c3nnc4ccccn34)n2)cc1` was run?
**A.** Its growth inhibition is 65.5%.

**Q.** How did the growth inhibition turn out when `Cc1nc(-c2cccc(NCc3ccccc3)c2)[nH]c1C` was run?
**A.** The growth inhibition was 93.4%.

**Q.** For `COc1cccc(NC(=O)c2c(NC(=O)c3cccnc3)sc3c2CCC3)c1`, which growth inhibition is on record?
**A.** The growth inhibition was 53.5%.

**Q.** Which growth inhibition does the source give for `NCCCC(N)(C(=O)O)C(F)F` (stereo not drawn) here?
**A.** The growth inhibition was < 0%.

**Q.** `OC[C@H]1O[C@@H](n2c3ccc(Cl)cc3c3c(-c4cc5ccccc5o4)ncnc32)C(O)[C@H]1O` (stereo partly drawn) was tested. Which growth inhibition did it give?
**A.** The growth inhibition was 63.8%.

**Q.** How did the growth inhibition turn out when `COc1ccc(C2=NN(C3CCCCCC3)C(=O)[C@@H]3CC=CC[C@H]23)cc1OCCCCOc1ccc(-c2nnn[nH]2)cc1` was run?
**A.** Its growth inhibition is 44.9%.

**Q.** `CC1=NN(c2nc3ccccc3s2)C(=O)C1Cc1cccc2ccccc12` (stereo not drawn) was tested. Which growth inhibition did it give?
**A.** The growth inhibition was < 0%.

**Q.** Which growth inhibition does the source give for `Cc1nc(-c2ccccn2)nc(N2CCC(Cc3ccccc3)C2)c1Cl` (stereo not drawn) here?
**A.** Its growth inhibition is 80.2%.

**Q.** `c1ccc(-c2cc(N3CCCCC3)c3ccccc3n2)nc1` was tested. Which growth inhibition did it give?
**A.** The growth inhibition was 37.4%.

**Q.** `Cc1cc(Cl)c(S(=O)(=O)N2CCCC2)cc1OCC(=O)NC1CCCCC1` was tested. Which growth inhibition did it give?
**A.** Its growth inhibition is 82.3%.

**Q.** Which growth inhibition does the source give for `CC1COC2(CCN(c3nc(=O)c4cc(C(F)(F)F)cc([N+](=O)[O-])c4s3)CC2)O1` (stereo not drawn) here?
**A.** Its growth inhibition is 14.7%.

**Q.** Which growth inhibition does the source give for `Cc1cccc(Cn2ccc(NC(=O)c3ccc4c(c3)OCO4)n2)c1` here?
**A.** The growth inhibition was 12.8%.

**Q.** For `COc1ccc(-c2cnc3cnc(-c4cccc(OC(C)C)c4)cn23)cc1`, which growth inhibition is on record?
**A.** Its growth inhibition is < 0%.

**Q.** For `COc1ccc(-c2onc(C(F)(F)F)c2-c2ccc(Cl)cc2)c(O)c1`, which growth inhibition is on record?
**A.** Its growth inhibition is 98.9%.

**Q.** For `Cc1ccc(Oc2ccc(NC(=O)CNc3ccccc3N3CCCC3=O)cc2)cc1`, which growth inhibition is on record?
**A.** The growth inhibition was 98.3%.

**Q.** For `COc1cc(C2=NCCN2)cc2cc(-c3ccc(C4=NCCN4)cc3)oc12`, which growth inhibition is on record?
**A.** The growth inhibition was 98.4%.

**Q.** For `C[C@]1(O)C[C@@H](c2nc(-c3ccc4ccc(-c5ccccc5)nc4c3)c3c(N)nccn32)C1`, which growth inhibition is on record?
**A.** Its growth inhibition is 53.2%.

**Q.** With `CC(C)(C)[C@H]1CC[C@H](CC2=C(O)C(=O)c3ccccc3C2=O)CC1` as the compound, how does the growth inhibition read?
**A.** The growth inhibition was 94.8%.

**Q.** For `CN(C)CCNC(=O)N1CCCN(c2ncnc3cc(-c4ccccc4)sc23)CC1`, which growth inhibition is on record?
**A.** Its growth inhibition is > 100%.

**Q.** With `Cc1cc(C(=O)Nc2ccc(-c3ccccc3)cc2)no1` as the compound, how does the growth inhibition read?
**A.** The growth inhibition was 84.6%.

**Q.** `COc1ccc(Oc2ccc([C@@H](C)N(C)c3ncc4c(N)nc(N)nc4n3)cc2)cc1` was tested. Which growth inhibition did it give?
**A.** Its growth inhibition is > 100%.

**Q.** For `N#Cc1nc(-c2ccccc2F)oc1NCCc1ccccc1`, which growth inhibition is on record?
**A.** Its growth inhibition is < 0%.

**Q.** With `COc1ccc2nccc(NC(=O)C3CCN(CCc4ccc(Cl)cc4)CC3)c2n1` as the compound, how does the growth inhibition read?
**A.** The growth inhibition was 42.1%.

**Q.** How did the growth inhibition turn out when `Cc1[nH]c2ccccc2c1C(c1cccs1)N1CCN(C)CC1` (stereo not drawn) was run?
**A.** The growth inhibition was 9.09%.

**Q.** With `COc1cc(NC(=O)Cc2nn(C)c(=O)c3ccccc23)ccc1Cl` as the compound, how does the growth inhibition read?
**A.** Its growth inhibition is 15.2%.

**Q.** Which growth inhibition does the source give for `CCN(CC)CCCCCCNc1cc(OC)cc2c(C)ccnc12` here?
**A.** Its growth inhibition is 81.2%.

**Q.** For `CCOC(=O)NC(=O)c1ccsc1NC(=O)c1nc2ccccc2s1`, which growth inhibition is on record?
**A.** The growth inhibition was < 0%.

**Q.** `O=C(C1CCN(c2nnc(-n3cccc3)s2)CC1)N1CCC(Cc2ccccc2)CC1` was tested. Which growth inhibition did it give?
**A.** Its growth inhibition is 48.7%.

**Q.** For `NC(=O)c1cc(Br)ccc1OCCOc1ccccc1`, which growth inhibition is on record?
**A.** Its growth inhibition is 28.6%.

**Q.** With `COc1cc(Br)cc2cc(C(=O)Nc3cccc(C(F)(F)F)c3)c(=O)oc12` as the compound, how does the growth inhibition read?
**A.** Its growth inhibition is 21.7%.

**Q.** Which growth inhibition does the source give for `CC(C)/N=c1\cc2n(-c3ccc(Cl)cc3)c3ccccc3nc-2cc1Nc1ccc(Cl)cc1` here?
**A.** Its growth inhibition is 90%.

**Q.** For `CCCCc1ccc(C(=O)Nc2nccc3ccccc23)nc1`, which growth inhibition is on record?
**A.** Its growth inhibition is 11.6%.

**Q.** With `Nc1ccc2ncnc(Nc3ccc(OCc4cccc(F)c4)c(Cl)c3)c2c1` as the compound, how does the growth inhibition read?
**A.** Its growth inhibition is 99.7%.

**Q.** For `O=C(NC1CC1)c1ccc(CSCc2ccccc2Cl)o1`, which growth inhibition is on record?
**A.** Its growth inhibition is > 100%.

**Q.** How did the growth inhibition turn out when `NS(=O)(=O)c1cncc(-c2ccc3nccc(-c4cn[nH]c4)c3n2)c1` was run?
**A.** Its growth inhibition is 92.8%.

**Q.** How did the growth inhibition turn out when `CNC1C(OC2C(OC3C(O)C(O)C(N=C(N)N)C(O)C3N=C(N)N)OC(C)C2(O)C=O)OC(CO)C(O)C1O` (stereo not drawn) was run?
**A.** Its growth inhibition is < 0%.

**Q.** How did the growth inhibition turn out when `CC(=O)N(CCN(C(=O)c1ccc(F)cc1)c1ccccc1)c1ccccc1` was run?
**A.** Its growth inhibition is 20.2%.

**Q.** For `Cn1ncc2c(N3CCOCC3)nc(NCCc3c[nH]c4ccccc34)nc21`, which growth inhibition is on record?
**A.** Its growth inhibition is 10.8%.
